# Screening data (PubChem BioAssay)
# Most compounds without a hit are left out; they make up all but 3% or so of the library.
# p53null 32C tox: qHTS Screen for Compounds that Selectively Target Cancer Cells with p53 Mutations: Cytotoxicity of p53 Null Cells at the Permissive Temperature; Potency, µM (titrated, usually from 46.1 µM), usual class: cytotoxic; AID 903, 2007; hit rate 0.62% among 55,000; H1299-neo p53 null cells, ATP luminescence, 24 h, 32C; further: nearly all actives have a fitted effect of over 55% in size
#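 Cytotoxicity: H1299-neo (no p53), 32C, 24 h treatment. Concentrations up to 46 uM. Readout cellular ATP, luminescence. Normalization to DMSO basal and tamoxifen 100 uM maximal kill.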
# OvCa metastasis: Primary qHTS assay for Inhibitors of ovarian cancer metastasis using an organotypic tumor microenvironment (TME) model | SKOV3ip1-GFP adhesion/invasion on 3D omental model, fluorescence | Potency, µM (top dose mostly 45.8 µM), usual class: inhibitors | hit rate 0.1% among 46,000 | AID 1963576, 2024; further: nearly all actives have a fitted effect of over 65% in size
#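 Adhesion/invasion was scored as fixed GFP-labeled SKOV3ip1 cell counts (488/509 nm), normalized to DMSO and tomatine controls. Cancer cells in serum-free medium, with four compound doses (0.36-46 umol/L), sat 2 hr at RT then 16 hr at 37 C on a 48 hr fibroblast/mesothelial/ECM culture.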
# S16 viability: Cell viability qHTS assay in S16 Pmp22-F2sN cells; hit rate 0.48% among 43,000; AID 1508642, 2021; Potency, µM (highest dose often 57.5 µM), actives largely listed as cytotoxic; S16 Pmp22-F2sN Schwann cells viability, CellTiter-Glo, 24 h; further: nearly all actives have a fitted effect of over 65% in size
#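 Luminescence from CellTiter-Glo, read by CCD camera after a 15 min room-temperature incubation, served as the viability signal. Reporter Schwann cells (S16 Pmp22-F2sN) had been treated with pin-transferred compounds for 24 h at 37C.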
# pS6 MEF inh: Acumen qHTS Assay for Inhibitors of the mTORC1 Signaling Pathway in MEF (Tsc2-/-, p53-/-) Cells: Sytravon. Potency, µM (top dose mostly 38.3 µM), most hits filed as inhibitors. AID 493208, 2011. hit rate 0.78% among 44,000. Tsc2-/- p53-/- MEF, phospho-rpS6 immunofluorescence/PI, 24 h; further: nearly all actives have a fitted effect of over 50% in size
#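 Read-out: phospho-S6 Alexa-488 intensity over PI intensity per well, scored as % active cells using thresholds from rapamycin (7.5 nM) and DMSO controls. Tsc2-/-, p53-/- MEFs exposed to compound for 24 h; PI cell count recorded as viability.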
# PMP22 txn prim: Cell-based coincidence reporter assay to measure PMP22 gene transcription in S16 Pmp22-F2sN cells - Primary screen. S16 Pmp22-F2sN Schwann cells (luciferase reporters placed in the Pmp22 gene), FLuc/NLuc coincidence luminescence, 24 h. Potency, µM (top dose mostly 57.5 µM), hits mostly inhibitors. hit rate 2% among 43,000. AID 1508649, 2021; active means clear falling dose curves in both reporters; inconclusive means both reporters move, but less clearly or upward; inactive means either reporter flat; the % is the NLuc reporter signal
#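 S16 Schwann cells carrying FLuc/NLuc coincidence reporter in the Pmp22 3' UTR treated with compound 24 h at 37C; FLuc then NLuc luminescence read sequentially by dual-luciferase reagents.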
# p53null 39C kill: qHTS Screen for Compounds that Selectively Target Cancer Cells with p53 Mutations: Cytotoxicity of p53 Null Cells at the Nonpermissive Temperature; Potency, µM (doses to about 46.1 µM), hits mostly cytotoxic; hit rate 0.97% among 55,000; H1299 p53-null (neo) cells, 39C, ATPlite viability, 24 h; further: nearly all actives have a fitted effect of over 50% in size
#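 Following overnight plating at 37C (600 cells/well), H1299-neo or H1299-p53A138V cells are dosed up to 46 uM. Incubation lasts 24 hr at 39C before ATP detection.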
# NLuc saturating: Biochemical NLuc saturation counterscreen for small molecule modulators of PMP22 gene expression - Nano-Glo assay | hit rate 4% among 690 | AID 1508638, 2021 | shares compounds with PMP22 txn prim | Secreted NLuc enzyme (filtered S16 cell medium), Nano-Glo luminescence | Potency, µM (titrated, usually from 57.5 µM), usual class: inhibitors
# NLuc Km ctr: Biochemical coelenterazine-based NLuc counterscreen for small molecule modulators of PMP22 gene expression - Km assay; shares compounds with PMP22 txn prim; secreted NLuc enzyme, coelenterazine luminescence, Km conditions; Potency, µM (top dose mostly 57.5 µM), hits mostly inhibitors; hit rate 5% among 690; AID 1508639, 2021
# FLuc counter: Biochemical FLuc counterscreen for small molecule modulators of PMP22 gene expression; AID 1508640, 2021; 690 tested, under 10 active; purified P. pyralis FLuc, luminescence, 10 min; Potency, µM (titrated, usually from 57.5 µM), hits mostly inhibitors; shares compounds with PMP22 txn prim
# Target sequence (P08659 whole entry, looked up): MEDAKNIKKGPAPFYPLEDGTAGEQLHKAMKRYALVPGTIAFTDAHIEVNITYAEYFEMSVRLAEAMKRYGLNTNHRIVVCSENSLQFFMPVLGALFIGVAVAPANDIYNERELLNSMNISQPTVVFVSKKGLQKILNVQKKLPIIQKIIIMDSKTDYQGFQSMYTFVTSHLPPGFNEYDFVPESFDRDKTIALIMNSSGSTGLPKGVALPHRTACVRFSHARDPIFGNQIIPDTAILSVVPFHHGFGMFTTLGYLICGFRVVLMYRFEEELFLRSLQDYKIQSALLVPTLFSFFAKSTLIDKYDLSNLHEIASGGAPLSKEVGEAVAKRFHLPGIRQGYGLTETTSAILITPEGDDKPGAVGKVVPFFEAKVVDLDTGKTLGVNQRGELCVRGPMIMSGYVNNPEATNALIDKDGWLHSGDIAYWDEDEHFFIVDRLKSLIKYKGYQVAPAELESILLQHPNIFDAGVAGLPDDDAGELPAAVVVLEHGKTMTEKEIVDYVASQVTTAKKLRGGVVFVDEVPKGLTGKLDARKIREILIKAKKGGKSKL
# S16 viab conf: Cell viability qHTS assay in S16 Pmp22-F2sN cells - Confirmatory screen; shares compounds with PMP22 txn prim; S16 Schwann cells viability, CellTiter-Glo ATP luminescence, 24 h; Potency, µM (top dose mostly 57.5 µM), most hits filed as cytotoxic; hit rate 7% among 690; AID 1508641, 2021
# PMP22 txn cnf: Cell-based coincidence reporter assay to measure PMP22 gene transcription in S16 Pmp22-F2sN cells - Confirmatory screen. S16 Schwann cells Pmp22-F2sN, dual luciferase, 24 h. shares compounds with PMP22 txn prim. Potency, µM (highest dose often 57.5 µM), usual class: inhibitors. hit rate 22% among 690; active means clear falling dose curves in both reporters; inconclusive means both reporters move, but less clearly or upward; inactive means either reporter flat; the % is the FLuc reporter signal
# PMP22 prot conf: Cell-based HiBiT reporter assay to measure PMP22 protein expression in S16 Pmp22-HiBiT cells - Confirmatory screen. 95 tested, under 10 active. S16 Schwann cells Pmp22-HiBiT, luminescence, 48 h. Potency, µM (series often up to 27.9 µM), hits mostly inhibitors. shares compounds with PMP22 txn prim
# Target sequence (P25094 whole entry, looked up): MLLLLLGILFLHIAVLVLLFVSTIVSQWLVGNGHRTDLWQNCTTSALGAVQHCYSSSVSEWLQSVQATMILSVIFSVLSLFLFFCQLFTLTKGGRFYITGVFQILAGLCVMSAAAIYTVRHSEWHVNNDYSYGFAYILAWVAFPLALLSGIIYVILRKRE
# A number is an active result; . = inactive; ? = inconclusive; / = no result shown. Unless noted, the call rests on the fitted dose curve; in most records, active means well fitted curve in the direction sought with a large enough effect; inconclusive means small, poorly fitted or top-dose-only effect, or another doubt; inactive means no such curve, though single readings can be large; an effect the other way counts as inactive or inconclusive.
SMILES,p53null 32C tox,OvCa metastasis,S16 viability,pS6 MEF inh,PMP22 txn prim,p53null 39C kill,NLuc saturating,NLuc Km ctr,FLuc counter,S16 viab conf,PMP22 txn cnf,others
COc1ccc(-c2nc3c(C#N)c[nH]n3c2NC2CCCC2)cc1,.,.,22µM,.,15µM,.,?,?,.,.,?,
COc1ccc(-c2onc(C)c2C)cc1S(=O)(=O)Nc1cc(Cl)ccc1C,.,.,.,.,?,.,?,?,.,.,?,
Cn1nnnc1SCCNCc1ccccc1OCc1ccc(Cl)cc1Cl,?,.,?,.,?,?,/,/,/,/,/,
Cc1ccccc1NC(=O)c1ccc(F)c(S(=O)(=O)N(C)C2CCCCC2)c1,.,.,.,.,5µM,.,.,?,.,.,.,
CCOC(=O)c1ccc(NC(=O)Cc2ccc(-n3c(CC)nc4cccnc43)cc2)cc1,.,.,.,.,?,.,.,?,.,?,.,
Cc1cccc(NC(=O)c2cnn(-c3ccccc3)c2-n2cccc2)c1C,.,.,.,.,13µM,.,19µM,15µM,.,.,.,
NC(=O)[C@@H](CCC(F)(F)F)N(Cc1ccc(-c2ncon2)cc1F)S(=O)(=O)c1ccc(Cl)cc1,/,.,/,/,/,/,/,/,/,/,/,
CCSc1ncc(Cl)c(C(=O)Nc2ccc(S(=O)(=O)N(C)c3ccccc3)cc2)n1,.,.,.,.,?,.,/,/,/,/,/,
CNc1nc(-c2ccc3c(N)n[nH]c3c2)cc(N2C[C@@H](C(=O)NC3CCCCC3)CC[C@@H]2C)n1,/,.,/,/,/,/,/,/,/,/,/,
CCCC1=Nc2cc(C(=O)NC3CCCC3)ccc2Sc2ccc(C)cc21,.,.,.,.,3.7µM,?,.,.,.,.,4.4µM,
Cc1c(C(=O)OC2CCCCC2)[nH]c2c1C(=O)CC(c1ccccc1)C2 (stereo unspecified),.,.,.,.,13µM,.,.,.,.,.,?,
OC[C@H]1O[C@@H](Oc2ccc(O)cc2)[C@H](O)[C@@H](O)[C@H]1O,/,.,/,/,/,/,/,/,/,/,/,
CCn1c(=O)c2cc(C(=O)NC3CCC(C)CC3)sc2c2ccccc21 (stereo unspecified),.,.,?,.,17µM,.,?,.,.,.,.,
CN[C@@H](C)C(=O)N[C@H]1CN(C(=O)CC(C)C)CC[C@H]2CC[C@@H](C(=O)NC(c3ccccc3)c3ccccc3)N2C1=O,/,.,/,/,/,/,/,/,/,/,/,
COc1ccc(Nc2c3c(nc4ccccc24)CCC3)cc1Cl,.,.,?,?,10µM,?,.,.,.,.,?,
CCCCCCCCc1ccc(CCC(N)(CO)CO)cc1,/,.,/,/,/,/,/,/,/,/,/,
Oc1ccc(C2CCN(c3ccnc4ccccc34)CC2)cc1O,/,.,/,/,/,/,/,/,/,/,/,
Cc1c(C(=O)OC2CCCCC2)[nH]c2c1C(=O)CC(c1ccccc1Cl)C2 (stereo unspecified),.,.,?,?,6µM,.,.,?,.,.,.,
Cc1ccc(-n2nc3c(N4CCC(C(=O)NCCc5ccccc5C)CC4)nnc(C)c3c2C)cc1,.,?,?,.,9.5µM,.,.,.,.,24µM,?,
CCCC1=Nc2cc(C(=O)NC3CCCCC3)ccc2Sc2ccc(C)cc21,.,.,.,.,0.9µM,.,.,.,.,.,2.9µM,PMP22 prot conf=?
O=c1cc(CN2CCOCC2)occ1OCCCCCSc1ccnc2cc(C(F)(F)F)ccc12,/,.,/,/,/,/,/,/,/,/,/,
O=C(Nc1ccc(Br)cc1F)N1CC=C(c2c[nH]c3ccccc23)CC1,.,.,.,.,?,.,.,?,.,.,.,
CC(C)Sc1ncc(Cl)c(C(=O)Nc2ccc(S(=O)(=O)N(C)c3ccccc3)cc2)n1,.,.,.,.,?,.,/,/,/,/,/,
CCn1ccc2c(OCC(=O)Nc3ccccc3C(F)(F)F)cccc2c1=O,.,.,?,.,19µM,.,?,?,.,.,?,
COc1ccccc1Nc1c2c(nc3ccc(NC(=O)c4cccc(F)c4)cc13)CCCC2,?,?,?,?,10µM,10µM,.,.,.,14µM,12µM,
CCCn1c(=N)c(C(=O)NC(C)c2ccccc2)cc2c(=O)n3ccccc3nc21 (stereo unspecified),.,.,.,.,14µM,.,.,.,.,.,4.6µM,PMP22 prot conf=.
CCn1cc(-c2ccnc3[nH]c(-c4cccc(CN(C)C)c4)cc23)c(-c2ccc(NC(=O)N(C)C)cc2)n1,/,.,/,/,/,/,/,/,/,/,/,
CCn1ccc2c(OCC(=O)Nc3ccccc3C)cccc2c1=O,.,.,.,.,?,.,/,/,/,/,/,
